A selection: hits, their analogues and other compounds. The true share with any hit is near 11%.
IMPase Li inh – IMPase inhibition in cells with lithium potentiation; actives 0.35% (n = 210,000); CHO-M1 cells, IP1 TR-FRET (IP-One), carbachol + lithium; Potency, µM (titrated, usually from 59.4 µM), for the others: top-dose activity, negative = IMPase inhibition, most hits filed as inhibitors; AID 1457; active = well fitted curve in the direction sought with a large enough effect; inconclusive = small, poorly fitted or top-dose-only effect, or another doubt; inactive = no such curve, though single readings can be large; an effect the other way counts as inactive or inconclusive;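 note: IP1 builds up when IMPase is blocked and the TR-FRET signal falls; potency is the fitted concentration of half-maximal effect; plate controls were basal vehicle for no effect and high inhibitor control for full effect; nearly all actives have a fitted effect of over 50% in size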
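Test compounds were applied to CHO-M1 cells previously cultured for 16–30 h at 2000 per well. A small lithium amount accompanied them; after 30 min at 37C, IP1 was quantified by TR-FRET.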
12-hLO inh – inhibitors of human 12-lipoxygenase (ALOX12). P18054. purified 12-hLO, xylenol orange hydroperoxide absorbance. Potency, µM (doses to about 57.1 µM), inactives show at the highest dose activity change, negative = inhibition, hits mostly inhibitors. actives 0.12% (n = 150,000). AID 1452; active = well fitted curve in the direction sought with a large enough effect; inconclusive = small, poorly fitted or top-dose-only effect, or another doubt; inactive = no such curve, though single readings can be large; an effect the other way counts as inactive or inconclusive; note: potency is the fitted concentration of half-maximal effect; nearly all actives have a fitted effect of over 55% in size
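Hydroperoxide formation by human 12-lipoxygenase from 40 uM arachidonic acid was followed colorimetrically via ferric-xylenol orange complex, using the 573/405 nm absorbance ratio. Enzyme concentration was 150 nM, with 30 min reaction at room temperature.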
IMPase inh – IMPase inhibition in cells. P97697. CHO-M1 cells, IP1 accumulation, HTRF TR-FRET ratio. inhibition (IP1 accumulation), % at 46.1 µM. 120,000 tested, under 10 active. AID 901; active = well fitted curve in the direction sought with a large enough effect in the signal ratio, not every such curve was filed as active; inconclusive = small, poorly fitted or top-dose-only effect, or a change in a side signal; inactive = no such curve, though single readings can be large or run the other way; the % refers to the signal ratio;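 note: cells stimulated with carbachol in lithium chloride buffer; plate controls were DMSO basal wells for no effect and reference inhibitor wells for full effect; higher means more IMPase inhibition seen as more IP1 and lower FRET ratio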
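Seeded CHO-M1 cells were dosed with compound at up to 46 uM, stimulated with carbachol for 30 min, then lysed in IP-One detection reagents. Higher IP1 lowers the TR-FRET signal.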
PNC inhibitor – blocks assembly of the perinucleolar compartment | PC3M PTB-GFP, PNC prevalence imaging, 16 h; hits give low values | activity change (PNC), negative = inhibition, % at 10 µM | actives 3.1% (n = 140,000);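 active = readout at or below -70, meaning at least 70% loss of cells showing the perinucleolar compartment, a nuclear body marking cancer cells; inconclusive = readout between -30 and a set limit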;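 note: plate controls were DMSO wells for no effect and camptothecin positive control wells for full effect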
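Read-out is percentage of cells bearing a perinucleolar compartment, from automated 20x imaging of fixed, Hoechst-stained PC3M PTB-GFP cells. Cells were seeded 4 h, then exposed 16 h to compound (23 nl of library stock) in duplicate plates.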
ALDH1A1 block – inhibitors of human aldehyde dehydrogenase 1A1 | P00352 | actives 7.3% (n = 220,000) | Potency, µM (series often up to 75.3 µM), for inactives: at the top dose activity, negative = inhibition, most hits filed as inhibitors | Purified ALDH1A1, NADH fluorescence, propionaldehyde substrate;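 note: potency is the fitted concentration of half-maximal effect; plate controls were no enzyme wells and a reference inhibitor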
Target sequence (P00352 whole entry, looked up): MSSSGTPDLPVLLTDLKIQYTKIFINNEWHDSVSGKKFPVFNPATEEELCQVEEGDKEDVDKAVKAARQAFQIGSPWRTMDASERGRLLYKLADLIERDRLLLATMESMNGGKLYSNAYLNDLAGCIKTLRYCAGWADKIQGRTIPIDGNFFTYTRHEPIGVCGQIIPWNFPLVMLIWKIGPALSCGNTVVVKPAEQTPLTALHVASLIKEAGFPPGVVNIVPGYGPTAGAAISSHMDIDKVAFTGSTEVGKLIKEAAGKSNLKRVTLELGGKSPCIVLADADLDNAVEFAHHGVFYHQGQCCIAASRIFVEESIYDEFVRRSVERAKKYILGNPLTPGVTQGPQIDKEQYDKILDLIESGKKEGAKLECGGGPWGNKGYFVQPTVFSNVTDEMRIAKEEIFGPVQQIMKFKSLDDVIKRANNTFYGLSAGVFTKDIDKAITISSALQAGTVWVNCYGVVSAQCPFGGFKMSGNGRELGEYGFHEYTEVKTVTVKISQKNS
HPGD inh – inhibitors of human 15-hydroxyprostaglandin dehydrogenase (HPGD); P15428; purified HPGD, NADH fluorescence kinetic, PGE2 substrate; Potency, µM, for the others: at the highest dose activity change, negative = inhibition, most hits filed as inhibitors; actives 4.3% (n = 150,000); note: potency is the fitted concentration of half-maximal effect
Target sequence (P15428 whole entry, looked up): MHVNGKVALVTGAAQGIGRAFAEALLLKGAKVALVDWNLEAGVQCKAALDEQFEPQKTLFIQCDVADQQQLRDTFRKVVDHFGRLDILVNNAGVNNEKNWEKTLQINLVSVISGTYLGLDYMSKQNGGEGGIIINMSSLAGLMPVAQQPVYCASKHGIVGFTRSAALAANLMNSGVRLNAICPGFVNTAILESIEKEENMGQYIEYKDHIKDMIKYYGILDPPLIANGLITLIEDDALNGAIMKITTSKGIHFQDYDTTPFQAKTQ
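20 nM HPGD preincubated 15 min at room temperature with compound in 50 mM Tris-HCl pH 8, 0.01% Tween 20. Started with 1 mM NAD+ and 30 uM prostaglandin E2; NADH fluorescence (360/450 nm) read 5 times over 30-s intervals, last minus first.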
* hit, by the source's call; ? = inconclusive; · = no result shown; [ ] = dose if it differs, or a comment. Unless noted, calls come from the whole dose curve; as a rule, active = well fitted inhibition curve with a large enough effect (not every such curve was filed as active); inconclusive = small, poorly fitted or top-dose-only effect, or another doubt; inactive = no such curve, though single readings can be large or run the other way. Unless noted, % is set by controls: 0 for no effect and ±100 for the full control effect.

SMILES | IMPase Li inh | 12-hLO inh | IMPase inh | PNC inhibitor | ALDH1A1 block | HPGD inh
COc1ccc(Oc2ncc3nc(CCc4ccccc4)c(=O)n(C[C@H]4CCCO4)c3n2)cc1 | 18% | · | · | · | ? | ·
CC(C)(C)C(=O)CC1(O)C(=O)N(Cc2ccccc2)c2ccccc21 (centres undefined) | 19%[38.3 µM] | 0% | -6 | -13 | 7.1µM* | 1%
CCNc1ccccc(C(=O)/C=C/c2ccc3c(c2)OCO3)c1=O | 31%[38.3 µM] | ? | 1 | -28 | 10µM* | 18µM*
COC(=O)Cn1c(=NC(=O)c2nc3ccccc3s2)sc2cc(S(C)(=O)=O)ccc21 | 6.3µM* | 0% | · | 6 | ? | ?
CCCCc1ccc(NC(=O)CC(C)=O)cc1 | 0%[38.3 µM] | -3% | -6 | -127* | -5% | -5%
N#CC(c1ccc(Cl)cc1)c1ccc(Cl)nn1 (centres undefined) | -8%[38.3 µM] | -11% | 12 | 40 | 6.3µM* | -18%
CCOC(=O)c1sc2nc(CC(=O)OC)nc(N3CCN(c4ccc(OC)cc4)CC3)c2c1C | 62%[38.3 µM] | -3% | 1 | -100* | 0.1µM* | -11%
CCC(=O)NC(=S)Nc1ccc(NC(=O)COc2ccc(Cl)cc2Cl)cc1 | 8%[38.3 µM] | -25% | 0 | 58 | 4% | -13%
O=c1[nH]c(=O)n([C@@H]2C[C@H](O)[C@H](CO)O2)cc1I | -2% | 1%[25.6 µM] | 3[20.6 µM] | · | 10%[20.9 µM] | -8%
Cc1ccc(C)c(-n2c3nc(=O)[nH]c(=O)c-3cc3cc([N+](=O)[O-])ccc32)c1 | 20% | -17% | · | -116* | ? | ?
CCCc1cc(C(=O)OC)c(NC(=O)c2cc(C)on2)s1 | 17% | 7% | -10 | -87* | 9% | -24%
COC(=O)c1cc(NC(=O)c2ccccc2)c(=O)oc1C | 1% | · | · | · | ? | ·
CC(=O)C1=C(O)C(=O)N(CCN2CCOCC2)C1c1ccccc1 (centres undefined) | 21%[38.3 µM] | 11% | -6 | -14 | 25µM* | -15%
OC1CCN(c2c3c(nc4cc(-c5ccc(F)cc5)nn24)CCC3)CC1 | 4%[38.3 µM] | -29% | 1 | 14 | 6% | -19%
COC(=O)c1cc(C#N)c(SCc2ccccc2)nc1C | 8%[38.3 µM] | -1% | 3 | ? | ? | -29%
O=C(O)c1ccc(COc2ccccc2C=C2C(=O)c3ccccc3C2=O)cc1 | 0% | 0% | · | -20 | ? | 10µM*
Cc1cccc(NC(=O)CSCc2nc3c(nnn3Cc3ccc(F)cc3)c(=O)[nH]2)c1C | 7% | · | · | · | 3% | ·
COc1ccc(N2CCC(CNC(=O)Nc3ccc(OC)cc3OC)C2)cc1 (centres undefined) | 19%[38.3 µM] | -24% | 13 | ? | ? | -9%
C=C(C)C(=O)C1CCCCC1 | 6% | · | · | · | 2% | -10%
CC(C)(C)C(=O)NC1CCN(C(=O)N2CCCC2)CC1 | 13%[38.3 µM] | -6% | -4 | -2 | 16% | 5%
NC(=O)/C(=N\OC(=O)c1ccco1)c1nc(-c2ccc(Br)cc2)cs1 | -4%[38.3 µM] | -10% | -4 | 3 | 13µM* | 13µM*
CCCc1cc(-c2n[nH]c(=S)n2CC(C)C)cs1 | -4% | -17% | · | -7 | 11µM* | ?
CCCNC(=O)c1c(NC(=O)c2ccccc2F)sc2c1CCCCC2 | · | · | -1 | · | · | ·
Cc1ccc(C)n1-c1sc2c(c1C(=O)O)CCCC2 | 1% | 0% | · | 24 | 28µM* | -21%
COc1cccc(-c2nnc(SCC3CNC(=O)O3)n2-c2ccc(Cl)cc2)c1 (centres undefined) | · | -1% | -2 | 81 | 0.63µM* | ·
SMILES | IMPase Li inh | 12-hLO inh | IMPase inh | PNC inhibitor | ALDH1A1 block | HPGD inh
COc1ccccc1OCC(=O)n1cc(C(=O)c2cc(Cl)cc(Cl)c2O)cn1 | -14% | 6% | · | ? | -1% | 18µM*
CC(C)Sc1nnc(NC(=O)c2ccco2)s1 | -5% | · | · | · | 14µM* | ·
CC[C@@H]1OC(=O)[C@H](C)[C@H](O[C@@H]2C[C@](C)(OC)[C@H](O)[C@H](C)O2)[C@H](C)[C@H](O[C@@H]2O[C@@H](C)C[C@@H](N(C)C)[C@@H]2O)[C@](C)(O)C[C@H](C)C(=O)[C@H](C)[C@H](O)[C@]1(C)O | 2% | -1%[25.6 µM] | -3[20.6 µM] | · | 4%[20.9 µM] | -1%
COc1cc2oc(=O)cc(-c3ccc(-c4ccc(CO)cc4)cc3)c2c(OC)c1OC | 0% | 4%[0.00818 µM] | · | · | ? | ?
CC(C)(C)c1ccc(-n2nc(C#N)c(Cl)cc2=O)cc1 | 5% | · | · | · | 13µM* | ·
CCn1c(=O)c([N+](=O)[O-])c(NCCc2ccc(OC)c(OC)c2)c2ccccc21 | 26% | -5% | · | 12 | 14µM* | 8.9µM*
O=C(NCCc1ccccc1)c1nc2c(nnn2Cc2ccccc2Cl)c(=O)[nH]1 | 2% | -3% | 4 | -25 | 12% | 7.9µM*
CN(Cc1ccco1)c1ncnc2ccc(-c3cccc(C#N)c3)cc12 | 16% | 2% | · | · | ? | ?
COCCNC(=S)Nc1ccc(N2CCCCC2)cc1 | 6% | · | · | · | 8.9µM* | ·
CCCC/C=C/C(NC(=O)CCc1ccccc1)c1ccccc1 (centres undefined) | 20% | -1% | · | -119* | -9% | -12%
COc1cc(C(=S)N(C)C)ccc1O | 20%[38.3 µM] | 0% | -11 | 9 | 10µM* | 18µM*
CCc1nc2sc3c(c2c(=O)n1NC(=O)CCl)CCCC3 | 20%[38.3 µM] | 2% | -5 | ? | 13µM* | -4%
N#C/C(=C/c1ccc(-c2ccccc2[N+](=O)[O-])o1)C(N)=O | 1% | · | · | · | 19% | ·
S=C(NNc1nc(Nc2ccccc2)nc(N2CCCCC2)n1)NC1CCCCC1 | 10% | · | · | · | -3% | ·
COc1cccc(-c2cc(C(=O)N/N=C/c3ccccc3O)[nH]n2)c1 | · | -8% | · | · | 2% | -3%
COc1cccc(/C(O)=C2/C(=O)C(=O)N(CCN3CCOCC3)C2c2cccnc2)c1 (centres undefined) | -13%[38.3 µM] | -9% | 9 | -18 | 3.5µM* | -26%
COC(=O)[C@@]1(Cc2ccc(OC)cc2)[C@H]2c3cc(C(=O)N(C)C)n(Cc4ccc(O)c(OC)c4)c3C[C@H]2CN1C(=O)c1ccccc1 | 7% | -24% | · | · | -8% | -9%
COc1cccc(-c2ccc3ncnc(N4CCNCC4)c3c2)c1 | 7% | · | · | · | -4% | ·
Cc1ccc(NC(=O)/C=C/c2ccccc2Cl)cc1Cl | · | · | -1 | · | · | ·
OC[C@@H]1O[C@@H](O)[C@H](N=Cc2ccc3c(c2)OCO3)[C@@H](O)[C@@H]1O | -5% | 4%[11.4 µM] | · | · | ? | -5%
CCOC(=O)c1c(C)[nH]c(=S)c(C#N)c1-c1ccc(OC)cc1 | 5%[38.3 µM] | -14% | ? | 23 | ? | ?
COc1ccc(NC(=O)c2cn(-c3ccccc3)nc2-c2ccc(C)cc2)cc1 | · | · | -5 | · | · | ·
Cc1sc2nc3c(C(=O)N4CCCC4)cc(C(=O)c4ccccc4O)cn3c(=O)c2c1C | 11% | · | · | · | 20µM* | ·
COc1ccc(-c2ccc(Nc3ccc(C(=O)N4CCOCC4)cc3)nn2)cc1OC | 4% | 1% | 18 | -2 | 0% | 18µM*
COc1cccc(-c2nn3c(-c4cc(C)[nH]n4)nnc3s2)c1 | -1%[38.3 µM] | 6% | -3 | 15 | 1% | -29%
O=c1cc(N2CCOCC2)oc2c(-c3ccccc3)cccc12 | 21% | 1% | -2 | · | -6% | -21%
COc1ccc(S(=O)(=O)N(CCc2ccccc2)CC(=O)Nc2ccc(C)c(C)c2)cc1OC | · | · | 3 | · | · | ·
